IP6K1 inh: blocks human inositol hexakisphosphate kinase 1; AID 1645851; 0.81% of 140,000 active; activity change, % (series mostly up to about 58 µM); IP6K1 kinase, ADP-Glo luminescence, 2 h; stronger effect = lower value; in the data active means activity change below about -25%; further: on the % scale 0 is the no-effect control and ±100 the full control effect
Target sequence (Q92551 whole entry, looked up): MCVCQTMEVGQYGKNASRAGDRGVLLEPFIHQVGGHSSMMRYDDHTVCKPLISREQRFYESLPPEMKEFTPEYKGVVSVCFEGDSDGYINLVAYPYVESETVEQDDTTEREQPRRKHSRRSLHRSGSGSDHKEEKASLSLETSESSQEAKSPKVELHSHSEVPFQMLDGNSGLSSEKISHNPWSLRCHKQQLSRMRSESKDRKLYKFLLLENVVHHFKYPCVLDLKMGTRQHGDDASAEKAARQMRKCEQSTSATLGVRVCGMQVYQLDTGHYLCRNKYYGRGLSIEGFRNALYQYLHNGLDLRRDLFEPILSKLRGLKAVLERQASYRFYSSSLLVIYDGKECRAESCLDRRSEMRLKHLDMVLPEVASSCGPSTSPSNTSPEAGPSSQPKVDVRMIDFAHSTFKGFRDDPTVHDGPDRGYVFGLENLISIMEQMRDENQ
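ADP-Glo luminescence measures ADP made by human IP6K1 during a 2 h RT reaction with ATP/IP6 (mix at 1.3 mM/130 uM); top library doses 57.5 and 19.1 uM final.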
HEK293 viab: reduces viability of HEK-293 SNCA reporter cells; HEK-293-SNCA-luc viability, GF-AFC fluorescence, 24 h; Potency, µM (titrated, usually from 57.1 µM), without a hit: at the top dose activity change, negative = cytotoxicity, usual class: cytotoxic; 0.12% of 150,000 active; AID 1671193;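 further: potency means the concentration at half of the fitted maximal effect; 0% = DMSO-treated cells and -100% = medium-only wells without cells; nearly all actives have a fitted effect of over 30% in size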
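Cytotoxicity counterscreen: after 24 h compound treatment of genome-edited SNCA-luciferase HEK-293 cells, live-cell protease substrate GF-AFC read by fluorescence after 30 min; activity scaled between DMSO (0%) and medium-only (-100%), curves Hill-fitted.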
SNCA expr inhib: SNCA gene expression inhibition | HEK-293 SNCA-luciferase knock-in, luminescence, 24 h | Potency, µM (titrated, usually from 57.2 µM), inactives show top-dose activity change, negative = inhibition, hits mostly inhibitors | 0.17% of 140,000 active;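 further: potency means the concentration at half of the fitted maximal effect; plate controls were DMSO cells for no effect and cell-free wells for full effect; nearly all actives have a fitted effect of over 45% in size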
KDM5B inh: blocks human KDM5B histone demethylase activity. Q9UGL1. KDM5B demethylase, FDH-coupled NADH fluorescence (FDH is formaldehyde dehydrogenase). Potency, µM (doses to about 57.7 µM), actives largely listed as inhibitors. 2.6% of 220,000 active; further: potency means the concentration at half of the fitted maximal effect; 0% is about no effect; nearly all actives have a fitted effect of over 70% in size
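KDM5BΔAP (200 nM final) in 50 mM HEPES pH 7.5, 0.01% Tween-20 was preincubated 10 min at RT with compound over a concentration range. Substrate mix (H3K4me3 12.5 µM, α-KG 25 µM, Fe²⁺, ascorbate, NAD⁺, FDH) was added, and NADH fluorescence change over 30 min gave dose-response curves.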
Numbers without * were called inactive; i = inactive; ? = inconclusive; / = no result shown; ! = repeats disagree; [ ] = dose if it differs, or a comment. Rows were chosen to be rich in hits. Some 2.8% of all compounds tested hit in one or more screens of this group. Unless noted, the call rests on the fitted dose curve; in most records, active means well fitted curve in the direction sought with a large enough effect; inconclusive means small, poorly fitted or top-dose-only effect, or another doubt; inactive means no such curve, though single readings can be large; an effect the other way counts as inactive or inconclusive.

SMILES	IP6K1 inh	HEK293 viab	SNCA expr inhib	KDM5B inh
Cc1cccc(NC(=O)Cc2csc(COc3cccc(C)c3)n2)c1	-22	4%	16%	i
COc1ccc(NC(=O)Cn2c(N(C)Cc3ccccc3)nc(C)cc2=O)cc1OC	5	-14%	?	i
CC1=C[C@@H](CN2CCN(c3cnccn3)CC2)[C@H](C(C)C)C[C@H]1Cc1nnc(-c2ccccc2)o1	-16	?	?	28µM*
COCCCN1CCC(Cn2cnc3cn(C)nc3c2=O)C1 (configuration not stated)	0	9%	3%	i
Cc1cc(C)c(CNC(=O)c2cc(-c3ccccc3)cc3c2OCCN3C(C)C)c(=O)[nH]1	-15	?	?	35µM*
O=C(O)c1ccc2c(c1)n(Cc1cccc(F)c1)c(=O)c1ccnn12	9	16%	-26%	28µM*
CN(C)C(=O)N1CCCn2nc(CNC(=O)c3sccc3N)cc2C1	21	1%	5%	35µM*
c1ccc(CCc2nc3nccc(-c4cccnc4)n3n2)cc1	-8	0%	13%	i
CN1CCOc2c(C(=O)NCc3cccnc3)cc(-c3ccc(CO)cc3)cc21	-11	-12%[87.6 µM]	5%[87.6 µM]	40µM*
CSc1nc(=O)c2c(n1C)NC(=O)CC2c1ccc(C)cc1C (configuration not stated)	/	/	/	i
Cn1ccc2c(C(=O)NCCC(N)=O)nc(-c3cccc(CO)c3)cc21	-2	-4%[87.6 µM]	1%[87.6 µM]	i
COc1ccc(-c2cc3c(ccn3C)c(C(=O)NCc3cccnc3)n2)cc1OC	0	-20%[87.6 µM]	60%[87.6 µM]	35µM*
COc1c(Cl)cc(C(=O)Nc2cc(-c3nc4ccccc4[nH]3)ccc2C)cc1Cl	-4	-17%	?	?
c1cc(Cn2ccc3c(N4CCOCC4)nc(-c4ccc5cn[nH]c5c4)cc32)ccn1	-6	0%[87.6 µM]	-23%[87.6 µM]	35µM*
COc1ccc(C(=O)Nc2ccc(-c3noc([C@@H]4CCCN4Cc4ccccc4C)n3)cn2)cc1	-5	-29%	?	32µM*
Cc1noc(C)c1CCCNC(=O)c1ccc(N2CCN(CC3CC3)CC2)nc1	6	-4%	1%	28µM*
COCC(=O)N1CCC(c2nn(-c3ccc(OC)cc3)c(=O)[nH]2)CC1	6	-12%	?	i
O=c1ncn(Cc2ccccc2)c2ccc(-c3cccnc3)nc12	1	-7%[87.6 µM]	1%[87.6 µM]	i
COc1cc(-c2onc(C)c2C(=O)NCCCSC)cc(OC)c1OC	-8	6%	-16%	32µM*
c1ccc(CN2CCn3c(nnc3C3CCCNC3)C2)cc1 (configuration not stated)	6	-1%	-27%	i
O=C(Cn1ccn2nc(-c3ccc(F)cc3)c(CO)c2c1=O)Nc1cccc(C(F)(F)F)c1	2	8%	6%	22µM*
COc1ccc(-c2nccn3cc(C(=O)O)nc23)cc1	-10	10%	-5%	28µM*
O=C(c1cnc2ccccn2c1=O)N1CC(=O)N(C2CCCCC2)CC(OCc2ccccc2)C1 (configuration not stated)	15	-21%	13%	32µM*
CCc1ccc(CN2CCC(CNC(=O)c3ccc(C)nc3)C2)nc1 (configuration not stated)	0	5%	19%	16µM*
Cc1ccc(F)c(OC2(C(=O)O)CCN(c3cnc4ccccc4n3)CC2)c1	-1	-5%	-2%	20µM*
SMILES	IP6K1 inh	HEK293 viab	SNCA expr inhib	KDM5B inh
COc1cc(C(=O)NC2CCN(c3cc(-c4cccs4)[nH]n3)C2)cc(OC)c1OC (configuration not stated)	-10	-11%	5%	?
COc1ccc(C(=O)N2CCC(Cc3nc(C(C)C)no3)CC2)cc1OC	-5	9%	0%	i
COCCNC(=O)Cc1csc2nc(C)c(-c3cc(C)n(-c4ccccc4F)n3)c(=O)n12	19	2%	6%	28µM*
CN(Cc1cccs1)C(=O)C1CC=CCC1c1nc2ccccc2s1 (configuration not stated)	/	/	/	i
N#Cc1cccc(-c2cn3c(n2)N(C(=O)Cc2ccsc2)CCC3)c1	9	8%	13%	32µM*
COc1ccc(C(=O)Nc2ccc(-c3noc([C@@H]4CCCN4Cc4ccc(F)c(F)c4)n3)cn2)cc1	-10	-19%	-4%	28µM*
COc1cccc(CN2CCc3nc(C(=O)NCC4CC4)oc3CC2)c1	-6	-3%[87.6 µM]	46%[87.6 µM]	40µM*

Screening results (PubChem BioAssay)
